This note sets out measurements from PubChem BioAssay (NCATS).

Records with an inconclusive call do not appear. Activity calls are given as the source filed them. Unless noted, calls follow the shape of the dose curve; as a rule, active = well fitted curve in the direction sought with a large enough effect in the repeat runs; inconclusive = weak or mixed curves; inactive = no such curve, though single readings can be large; an effect the other way counts as inactive or inconclusive.

A short description of experiment [1]: qHTS assay for small molecule agonists of retinoid X receptor alpha signaling (AID 588544; calls by dose curve;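 as to activation: 0% = DMSO basal wells and 100% = reference agonist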). To be noted: HEK293T RXRa-UAS-bla, beta-lactamase reporter, 18 h; 530 nm emission. For orientation: qHTS replaces the single test concentration by a dilution series.
Experiment [2] has as its target Retinoic acid receptor RXR-alpha (Homo sapiens) (UniProt P19793). The description is as above. To be noted: HEK293T RXRa-UAS-bla, beta-lactamase reporter, 18 h; series mostly up to 76.7 µM.
Experiment [3] addresses Thyroid hormone receptor beta (Homo sapiens) (UniProt P10828). As to the kind of experiment: qHTS assay for small molecule agonists of thyroid hormone receptor beta signaling (AID 588545; calls by dose curve;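 also: 0% = DMSO only and 100% = 10 nM T3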). The conditions noted are these: TR-UAS-bla GripTite HEK 293, beta-lactamase ratio, agonist mode, 18 h, percent of T3 response, DMSO as zero; series mostly up to 76.7 µM. An outline of the steps:
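TR-UAS-bla-GripTite HEK 293 cells in medium with 2% charcoal/dextran FBS, 0.1 mM NEAA and 1 mM sodium pyruvate were treated with titrated compounds for 18 hrs at 37 C. Beta-lactamase reporter was read with CCF4 dye (ex 405, em 460/530 nm); EC50 from Hill fits.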

Experiment [4] is described as follows: qHTS assay for small molecule antagonists of retinoid X receptor alpha signaling (AID 588546; active = well fitted inhibition curve with a large enough effect in the signal ratio, with a control signal flat, not every such curve was filed as active; the % refers to the signal ratio;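 also: cells stimulated with 9-cis-retinoic acid as agonist; % is scaled to controls: 0 for no effect and ±100 for the full control effect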). The conditions noted are these: HEK293T RXRa-UAS-bla, beta-lactamase ratio, antagonist mode; measured here: W530 green channel, cytotoxicity proxy. Put shortly:
(§1)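 Beta-lactamase reporter inhibition, read as CCF4 fluorescence ratio (ex 405, em 460/530 nm) after 2 h at RT. HEK293T UAS-bla cells, 2500/well, were stimulated with 9-cis-RA at 500 or 100 nM final alongside test compound for 18 h at 37 C.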

Experiment [5] has as its target Retinoic acid receptor RXR-alpha (Homo sapiens) (UniProt P19793). Described as above. To be noted: HEK293T RXRa-UAS-bla, beta-lactamase ratio, antagonist mode. Put shortly: as §1
Experiment [6] deals with Thyroid hormone receptor beta (Homo sapiens) (UniProt P10828). The experiment is described as follows: qHTS assay for small molecule antagonists of thyroid hormone receptor beta signaling (AID 588547; active = well fitted inhibition curve with a large enough effect in the signal ratio, with a control signal flat, not every such curve was filed as active; the % refers to the signal ratio;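 also: cells stimulated with 0.4 nM T3 agonist during compound exposure; % is scaled to controls: 0 for no effect and ±100 for the full control effect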). To be noted: TR-UAS-bla HEK293, beta-lactamase ratio, antagonist mode, 18 h. An outline of the steps:
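TR-UAS-bla GripTite HEK293 cells in 2% charcoal/dextran FBS medium were preincubated 4 h at 37 C, given compound (0.59 nM to 92 uM) plus 0.4 nM T3 (final) for 18 h, then CCF4 for 2 h at RT; Hill fit gave IC50.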

Experiment [7] in a line: qHTS assay for small molecule activators of the nuclear factor-kappa B (NF-kB) signaling pathway (AID 651749; active = well fitted activation curve with a large enough effect in the signal ratio; the % refers to the signal ratio; also: % of control where 0% means no effect). The conditions noted are these: NF-kB-bla ME-180 cells, beta-lactamase FRET ratio, 16 h; stronger effect = higher value. Put shortly: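 Screening used 2,000 ME-180 reporter cells per well exposed to pinned compound (23 nL) or DMSO; after 16 hr at 37C, beta-lactamase expression under NF-kB control was assessed through FRET.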

The nature of experiment [8]: qHTS assay for environmental chemicals that activate the Aryl hydrocarbon Receptor (AhR) signaling pathway (AID 651777; active = well fitted curve in the direction sought with a large enough effect; an effect the other way counts as inactive or inconclusive; also: % of control where 0% means no effect; nearly all actives have a fitted effect of over 15% in size). The conditions noted are these: 1A2-DRE human hepatoma cells, luciferase, 24 h; activation: stronger effect = higher value. An outline of the steps: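 AhR activation is scored as a rise in luciferase from a stable DRE–CYP1A2 promoter construct in human hepatoma cells. Treatment lasts 24 hr at 37 C; detection uses One-Glo after 30 min at room temperature.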

For experiment [9], the target named is Peroxisome proliferator-activated receptor alpha (Homo sapiens) (UniProt Q07869). As to the kind of experiment: qHTS assay for small molecule agonists of the peroxisome proliferator-activated receptor alpha (PPARalpha) signaling pathway (AID 651778; active = well fitted curve in the direction sought with a large enough effect; an effect the other way counts as inactive or inconclusive; also: % of control where 0% means no effect). To be noted: PathHunter PPARalpha complementation, chemiluminescence, 6 h; stronger effect = higher value. An outline of the steps: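 Cells plated at 2,000/well and held overnight at 37 C, 5% CO2, then compound added by pin tool for 6 hr; after PathHunter detection reagent and 60 min at room temperature, chemiluminescence from enzyme complementation was read.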
Peroxisome proliferator-activated receptor alpha (Homo sapiens), sequence (Q07869 whole entry, looked up): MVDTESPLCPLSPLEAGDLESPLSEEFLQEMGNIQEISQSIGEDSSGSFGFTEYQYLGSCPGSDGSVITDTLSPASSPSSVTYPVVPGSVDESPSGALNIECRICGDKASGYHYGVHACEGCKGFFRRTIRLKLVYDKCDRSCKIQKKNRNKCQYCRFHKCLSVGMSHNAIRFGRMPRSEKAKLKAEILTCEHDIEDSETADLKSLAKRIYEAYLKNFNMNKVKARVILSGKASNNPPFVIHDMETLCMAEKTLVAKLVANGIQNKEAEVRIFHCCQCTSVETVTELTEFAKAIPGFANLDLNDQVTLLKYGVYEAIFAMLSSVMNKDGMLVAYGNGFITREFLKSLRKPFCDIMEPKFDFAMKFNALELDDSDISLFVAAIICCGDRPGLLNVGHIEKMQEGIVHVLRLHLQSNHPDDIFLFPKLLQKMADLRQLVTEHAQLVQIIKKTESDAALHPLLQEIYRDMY

A short description of experiment [10]: qHTS assay for small molecule agonists of the antioxidant response element (ARE) signaling pathway measured by Nrf2-dependant transcriptional activity (AID 720636).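 Also: HepG2 cells with an ARE-driven luciferase reporter; % of control where 0% means no effect.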 The conditions noted are these: ARE-luc HepG2, Nrf2 luciferase reporter, 16 h; series mostly up to 92.4 µM. An outline of the steps:
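First, ARE-luc HepG2 cells attached for 6 hr at 37 C in 1% dialyzed FBS medium. Next, compound or DMSO was added and incubated 16 hr. Finally, ONE-Glo reagent was added and luminescence measured after 30 min.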

A short description of experiment [11]: qHTS assay for small molecule antagonists of the retinoid-related orphan receptor gamma (ROR-gamma) signaling pathway - cell viability counter screen (AID 720652).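 Also: compound exposure lasted 16 hr before ATP read; % is scaled to controls: 0 for no effect and ±100 for the full control effect.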 To be noted: RORgamma reporter cell line viability counter screen; series mostly up to 92.2 µM. Put shortly: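 Luminescence from CellTiter-Glo after 30 min at room temperature reported cellular ATP as the cytotoxicity measure. Cells were the CHO reporter line with doxycycline-induced ROR-gamma expression, exposed to compound for 16 hr at 37 C.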

Experiment [12] in a line: qHTS assay for small molecule agonists of the antioxidant response element (ARE) signaling pathway measured by Nrf2-dependant transcriptional activity - cell viability counter screen (AID 720653). Also: % is scaled to controls: 0 for no effect and ±100 for the full control effect. The conditions noted are these: ARE-bla HepG2 viability, CellTiter-Glo ATP luminescence, 16 h; stronger effect = lower value. An outline of the steps: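 ARE-bla HepG2 cells (2,000/well) rested 5 hrs at 37C/5% CO2, then exposed to compounds in DMSO for 16 hrs. Viability was read in the same wells as intracellular ATP by luminescence, 30 min at room temperature after reagent addition.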

The nature of experiment [13]: qHTS assay for small molecule agonists of the antioxidant response element (ARE) signaling pathway (AID 651741; active = well fitted activation curve with a large enough effect in the signal ratio; the % refers to the signal ratio; also: % of control where 0% means no effect). To be noted: HepG2 ARE-bla reporter, beta-lactamase FRET ratio, 16 h; series mostly up to 96 µM. An outline of the steps:
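Compounds in DMSO are pinned onto HepG2 ARE-bla cells (2,000/well) that were preincubated 5 h; plates stay 16 h at 37 C, then beta-lactamase activity is detected with LiveBLAzer B/G substrate by fluorescence.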

Experiment [14] is described as follows: qHTS assay for small molecule disruptors of the mitochondrial membrane potential - 1 hr assay (AID 651754; calls by dose curve; also: % is scaled to controls: 0 for no effect and ±100 for the full control effect; nearly all actives have a fitted effect of over 35% in size). The conditions noted are these: series mostly up to 92.2 µM. An outline of the steps:
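HepG2, 2,000 cells/well, overnight attachment; cpd or DMSO 1 hr, 37C/5% CO2; Mito-MPS dye 30 min, 37C; fluorescence monomer (490/535) and aggregate (540/590).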

Experiment [15] is described as follows: qHTS assay for small molecule disruptors of the mitochondrial membrane potential - 5 hr assay (AID 651755; calls by dose curve; also: % is scaled to controls: 0 for no effect and ±100 for the full control effect; nearly all actives have a fitted effect of over 40% in size). To be noted: JC-1-type ratio dye; series mostly up to 92.2 µM. An outline of the steps:
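HepG2 cells, attached overnight at 37C, were exposed to compound or DMSO for 5 hr at 37C, 5% CO2. Mito-MPS dye was then added for 30 min, and fluorescence read at 490/535 nm (monomers) and 540/590 nm (aggregates).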

In experiment [16] the target is Tumor necrosis factor (Homo sapiens) (UniProt P01375). The experiment is described as follows: qHTS assay to identify small molecules that stimulate Tumor Necrosis Factor-alpha (TNF-alpha) secretion (AID 651757; active = well fitted curve in the direction sought with a large enough effect in the signal ratio; the % refers to the signal ratio; also: 0% is about no effect). The conditions noted are these: Human cells, HTRF 665/615 ratio; series mostly up to 92.2 µM. An outline of the steps: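 Read-out is HTRF, a TR-FRET sandwich of cryptate- and XL665-labeled anti-TNF-alpha antibodies detecting cytokine secreted by THP-1 cells. Cells had been incubated with test compounds at 37 C for 17 hrs beforehand.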
Tumor necrosis factor (Homo sapiens), sequence (P01375 whole entry, looked up): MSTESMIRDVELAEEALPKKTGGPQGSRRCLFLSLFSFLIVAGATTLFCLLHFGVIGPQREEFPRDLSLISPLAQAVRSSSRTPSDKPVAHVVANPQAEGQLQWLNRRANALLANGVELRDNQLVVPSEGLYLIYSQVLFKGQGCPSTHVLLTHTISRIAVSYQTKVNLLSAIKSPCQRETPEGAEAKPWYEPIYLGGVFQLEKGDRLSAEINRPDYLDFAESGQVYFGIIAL

Experiment [17] in a line: qHTS assay for small molecule activators of the p53 signaling pathway (AID 651743; active = well fitted activation curve with a large enough effect in the signal ratio, not every such curve was filed as active; the % refers to the signal ratio; also: % of control where 0% means no effect). To be noted: HCT-116 p53RE-bla, beta-lactamase FRET ratio, 16 h; stronger effect = higher value. An outline of the steps: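 Cell-based beta-lactamase reporter (p53 response elements, HCT-116 background). After a 5-hour preincubation, cells received compound for 16 hours at 37 C; substrate development ran 2 hours at room temperature.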

In experiment [18] the target is Nuclear receptor ROR-gamma (Homo sapiens) (UniProt P51449). As to the kind of experiment: qHTS assay for small molecule antagonists of the retinoid-related orphan receptor gamma (ROR-gamma) signaling pathway (AID 651802; active = well fitted curve in the direction sought with a large enough effect; an effect the other way counts as inactive or inconclusive;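 also: luciferase reporter luminescence driven by ROR response element; % is scaled to controls: 0 for no effect and ±100 for the full control effect; nearly all actives have a fitted effect of over 60% in size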). To be noted: ROR-gamma antagonist cell reporter assay; series mostly up to 92.2 µM. An outline of the steps: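 CHO, TET-inducible ROR + RORE-LUC reporter, 1536-well qHTS. Compound pinned, doxycycline added, 16hr 37C/5% CO2. ONE-Glo, 30 min RT, luminescence; signal drop scored as antagonism.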
Nuclear receptor ROR-gamma (Homo sapiens), sequence (P51449 whole entry, looked up): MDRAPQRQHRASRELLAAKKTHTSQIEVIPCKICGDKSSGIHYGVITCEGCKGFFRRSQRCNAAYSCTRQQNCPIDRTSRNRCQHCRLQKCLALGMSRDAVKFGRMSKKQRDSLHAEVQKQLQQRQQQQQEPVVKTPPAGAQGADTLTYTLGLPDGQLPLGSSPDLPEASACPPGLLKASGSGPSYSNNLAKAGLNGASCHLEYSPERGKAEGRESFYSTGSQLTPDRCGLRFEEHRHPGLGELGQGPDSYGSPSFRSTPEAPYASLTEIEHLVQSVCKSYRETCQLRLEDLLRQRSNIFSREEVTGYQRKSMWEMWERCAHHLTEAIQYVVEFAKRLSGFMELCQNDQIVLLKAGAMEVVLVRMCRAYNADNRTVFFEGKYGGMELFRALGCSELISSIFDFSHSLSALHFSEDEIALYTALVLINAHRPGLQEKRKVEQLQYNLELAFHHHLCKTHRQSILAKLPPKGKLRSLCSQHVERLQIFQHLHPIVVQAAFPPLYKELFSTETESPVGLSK

Retinoic acid receptor RXR-alpha (Homo sapiens), sequence (P19793 whole entry, looked up): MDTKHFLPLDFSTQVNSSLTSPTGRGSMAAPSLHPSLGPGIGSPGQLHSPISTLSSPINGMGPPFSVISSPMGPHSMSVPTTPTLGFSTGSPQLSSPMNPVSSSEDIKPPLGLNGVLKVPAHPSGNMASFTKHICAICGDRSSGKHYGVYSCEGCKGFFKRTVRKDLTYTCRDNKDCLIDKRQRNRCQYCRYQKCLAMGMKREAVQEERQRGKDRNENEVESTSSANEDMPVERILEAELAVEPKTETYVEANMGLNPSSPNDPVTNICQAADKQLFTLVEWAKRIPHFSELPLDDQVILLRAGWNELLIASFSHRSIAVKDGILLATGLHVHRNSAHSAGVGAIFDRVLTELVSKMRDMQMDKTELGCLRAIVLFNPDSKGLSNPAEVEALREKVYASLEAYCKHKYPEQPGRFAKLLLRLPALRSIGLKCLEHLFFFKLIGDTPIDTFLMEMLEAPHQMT
Thyroid hormone receptor beta (Homo sapiens), sequence (P10828 whole entry, looked up): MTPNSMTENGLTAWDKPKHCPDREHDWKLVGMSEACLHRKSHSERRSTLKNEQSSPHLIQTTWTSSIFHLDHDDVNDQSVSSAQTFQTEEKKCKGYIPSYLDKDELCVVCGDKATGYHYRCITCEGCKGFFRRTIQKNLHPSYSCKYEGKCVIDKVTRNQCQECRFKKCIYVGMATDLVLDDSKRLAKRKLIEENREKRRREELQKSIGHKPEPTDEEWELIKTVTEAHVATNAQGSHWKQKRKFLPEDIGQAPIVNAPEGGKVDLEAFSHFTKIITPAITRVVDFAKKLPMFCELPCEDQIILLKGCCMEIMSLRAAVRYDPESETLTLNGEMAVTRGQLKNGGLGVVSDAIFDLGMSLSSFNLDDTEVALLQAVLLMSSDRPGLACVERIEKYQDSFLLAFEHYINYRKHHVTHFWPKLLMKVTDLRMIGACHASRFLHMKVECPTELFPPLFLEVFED

As to `CN(C)c1cccc(O)c1`, the max response is -0.228% in experiment [1]; -1.21% in experiment [4]; 8.46% (inactive) in [5]; -3.12% (inactive) in experiment [9]; -0.49% (inactive) in experiment [12]. Also, the outcome in [2], in experiment [3] and in experiment [10] was inactive. Besides, the activity change % (negative = inhibition) in experiment [6] was 5.73% (inactive). For the same molecule, the activation in [7] is -0.862% (inactive); in [8] it was 6.91% (inactive). For the same molecule, the Potency entry in [11] is “inactive”.

On to `CC(=O)c1cccc([N+](=O)[O-])c1`, for which the max response is -6.78% in [1]; 3.27% in [4]; 7.36% (inactive) in experiment [5]; 0.67% (inactive) in experiment [9]; 17.8% (inactive) in experiment [12]. Also, the call in experiment [2], in experiment [3] and in [10] was inactive. In addition, the activity change % (negative = inhibition) in experiment [6] was 10.7% (inactive). In addition, the Potency entry in experiment [13], in experiment [14], in experiment [15], in experiment [16] and in experiment [11] was “inactive” in each case.

As to `O=[N+]([O-])c1ccccc1CCO`, the max response is 4.35% in [1]; -5.47% in [4]; -8.97% (inactive) in experiment [5]; -1.29% (inactive) in [9]; -3.69% (inactive) in experiment [12]. Further, the call in experiment [2], in [3] and in experiment [10] was inactive. In [6], the activity change % (negative = inhibition) was 2.13% (inactive). The results for the activation in experiment [17], in experiment [7] and in experiment [8] were -1.31% (inactive), -0.881% (inactive) and 0.213% (inactive), respectively. Also, the Potency result in experiment [15], in experiment [16], in experiment [18] and in experiment [11] was “inactive” throughout.

For the molecule `Nc1ccc(Cl)cc1[N+](=O)[O-]`, the max response was -5.09% in experiment [1]; -5.59% in experiment [4]; -5.85% (inactive) in experiment [5]; -2.8% (inactive) in experiment [9]; 0.225% (inactive) in experiment [12]. The result in experiment [2], in experiment [3] and in [10] was inactive. Also, the activity change % (negative = inhibition) in experiment [6] was 1.54% (inactive). The activation in experiment [17] is -3.6% (inactive); in experiment [7], -1.3% (inactive); in experiment [8] it was 1.69% (inactive). Also, in experiment [16], the Potency entry is “inactive”.
